From PubChem
Rows were chosen to be rich in hits. Some 10% of all compounds tested hit in one or more screens of this group.
GLS inh = glutaminase GLS (human) inhibition; GLS enzymatic activity, qHTS titration; Potency, µM (highest dose often 45.5 µM), without a hit: top-dose activity change, negative = inhibition, most hits filed as inhibitors; 410,000 compounds, 0.21% hits; AID 624170; further: on the % scale 0 is the no-effect control and ±100 the full control effect
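Two-point fluorescence kinetic (t0, 30 min RT) for hKGA; glutamate detected via glutamate oxidase–HRP–Amplex Red. Substrate: 1 mM L-glutamine solution; buffer 45 mM KH2PO4, pH 8.2.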
HP1b binding inh = blocks HP1-beta chromodomain binding to methylated histone tails; Potency, µM (doses to about 114 µM), without a hit: at the top dose activity change, negative = inhibition, most hits filed as inhibitors; AlphaScreen HP1-beta / biotin-H3K9me3 peptide binding; AID 540317; 390,000 compounds, 0.56% hits; further: nearly all actives have a fitted effect of over 70% in size
Target sequence (P83916 whole entry, looked up): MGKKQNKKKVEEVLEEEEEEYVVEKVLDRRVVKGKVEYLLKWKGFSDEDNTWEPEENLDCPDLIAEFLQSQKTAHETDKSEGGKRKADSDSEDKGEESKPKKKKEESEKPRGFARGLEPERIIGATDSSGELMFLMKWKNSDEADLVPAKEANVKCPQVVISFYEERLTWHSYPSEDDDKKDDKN
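Compound inhibition of the preformed complex between 50 nM HP1-beta and 50 nM biotinylated H3K9me3 peptide was read by AlphaScreen. Buffer was PBS pH 7.4 with 0.01% Tween-20. Incubations ran 30 min at room temperature, with 10 ug/mL donor/acceptor beads.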
G9a inh = G9a (human) methyltransferase inhibition | 350,000 compounds, 8.8% hits | G9a H3K9 monomethylation, AlphaScreen, 2 h | AID 504332 | Potency, µM (doses to about 102 µM), without a hit: at the highest dose activity, negative = inhibition, actives largely listed as inhibitors; further: on the % scale 0 is the no-effect control and ±100 the full control effect; nearly all actives have a fitted effect of over 75% in size
Target sequence (Q96KQ7 913-1193 limits assumed): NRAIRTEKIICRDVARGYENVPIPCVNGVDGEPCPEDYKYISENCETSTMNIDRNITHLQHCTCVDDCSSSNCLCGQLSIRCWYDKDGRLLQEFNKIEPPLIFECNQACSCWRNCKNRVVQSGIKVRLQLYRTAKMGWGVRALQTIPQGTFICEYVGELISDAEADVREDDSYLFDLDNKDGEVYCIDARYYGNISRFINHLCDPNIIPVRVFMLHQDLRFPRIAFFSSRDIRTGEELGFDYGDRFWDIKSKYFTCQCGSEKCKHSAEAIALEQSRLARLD
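Compounds were preincubated with 20 nM G9a for 15 min, after which biotinylated H3K9 peptide (500 nM) and SAM (20 uM) started a 2 h room-temperature reaction. Monomethylated product was quantified by antibody-based AlphaScreen chemiluminescence.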
BAZ2B inh = inhibitors of human BAZ2B bromodomain. Q9UIF8. AlphaScreen BAZ2B-H3K14Ac peptide displacement. Potency, µM (titrated, usually from 114 µM), for inactives: at the top dose activity change, negative = inhibition, hits mostly inhibitors. 360,000 compounds, 4.4% hits. AID 504333; further: on the % scale 0 is the no-effect control and ±100 the full control effect; nearly all actives have a fitted effect of over 60% in size
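Multi-concentration screen (max 110 uM) measuring displacement of acetylated histone H3 peptide from BAZ2B by AlphaScreen, using 50 nM protein, 50 nM peptide and 10 ug/mL streptavidin donor plus Ni-chelate acceptor beads.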
JMJD2A Tudor = inhibitors of human JMJD2A Tudor domain; AlphaScreen JMJD2A-Tudor / H3K4me3 peptide binding; O75164; AID 504339; Potency, µM (doses to about 114 µM), for the others: top-dose activity change, negative = inhibition, hits mostly inhibitors; 390,000 compounds, 4.4% hits; further: on the % scale 0 is the no-effect control and ±100 the full control effect; nearly all actives have a fitted effect of over 50% in size
Active calls of the source: *; ? = inconclusive; · = no result given; [ ] = another dose, or the depositor's remark. The call rests on the fitted dose curve; in most records, active means well fitted curve in the direction sought with a large enough effect; inconclusive means small, poorly fitted or top-dose-only effect, or another doubt; inactive means no such curve, though single readings can be large; an effect the other way counts as inactive or inconclusive. Potency means the concentration at half of the fitted maximal effect.

SMILES	GLS inh	HP1b binding inh	G9a inh	BAZ2B inh	JMJD2A Tudor
CC(Oc1ccccc1)C(=O)Nc1nc(-c2ccncc2)cs1 (stereo not given)	6.6%	31.3%	-9.1%[12.7 µM]	2.8%	-9.7%
Cc1cccnc1NC(=O)NC(=O)c1ccc(C(C)(C)C)s1	0.2%	30.8%	·	-38.8%	-11.4%
CC(C)(C)NC(=O)CN(C(=O)CNS(=O)(=O)c1ccc(Cl)cc1)c1ccc2c(c1)OCCO2	-1.4%	27.8%	13.8%	0.8%	-9.5%
Cc1c(CCC(=O)O)c(=O)n2c([nH]c3ccccc32)c1C#N	36.3%	28.5%	2.24µM*	-31.8%	-21.8%
COc1ccc2c(c1)CC(C(=O)N1CCC(C(N)=O)CC1)CO2 (stereo not given)	8.0%	25.8%[57 µM]	10.6%[59 µM]	0.7%	-2.2%
CC[N+]1(C)CCC(O)(c2ccc(OC)cc2)C(C(=O)c2ccc(OC)cc2)C1 (stereo not given)	-9.6%	-4.8%	·	·	89.1µM*
Cc1nc2ccc(NC3=NCCCCC3)cc2s1	3.0%	?	5.62µM*	?	3.55µM*
CN(NC(=O)/C=C/C(=O)O)c1ncc(C(F)(F)F)cc1Cl	8.1%	37.5%	6.31µM*	?	-16.0%
COc1ccc(N2CC(C(=O)Nc3nc4ccc(S(C)(=O)=O)cc4s3)CC2=O)cc1 (stereo not given)	-8.7%	-12.3%	28.2µM*	?	-28.8%
CC(NC(=O)COC(=O)C1CCCCC1)c1ccccc1 (stereo not given)	10.2%	4.1%	·	·	-4.9%
CN(C)CCCNc1c2c(nc3ccccc13)CCC2	39.1%	37.7%	39.8µM*	-4.4%	-27.9%
COc1ccc(C=CC(=O)c2c(OC)cc(OC)c(OC)c2O)cc1	8.2%	39.8µM*	·	·	?
O=[N+]([O-])c1ccc(Sc2ncccn2)c([N+](=O)[O-])c1	1.0%	9.6%	·	-30.0%	-22.1%
CNc1nc(CC(C)=O)ns1	5.2%	23.0%	79.4µM*	-19.9%	-15.9%
Cc1nnc(CN(C)C(=O)CC2C(=O)NCCN2Cc2ccccc2C)o1 (stereo not given)	16.2%	43.6%	35.5µM*	-19.0%	-6.9%
CCOc1ccc(NC(=O)C(c2ccccn2)N(C(=O)CCl)c2ccc(OC)cc2)cc1 (stereo not given)	10.6%	-26.8%	2µM*	?	89.1µM*
O=C(CSc1ccc2nnc(-c3ccncc3)n2n1)Nc1ccc2c(c1)OCO2	5.3%	44.6%	31.6µM*	-1.6%	-30.3%
COc1ccc(C(C)=O)c(OC(=O)c2ccco2)c1	11.3%	32.5%	44.7µM*	?	4.1%
Cc1ccc(-c2nc(CS(=O)(=O)CC(=O)NCCc3ccccc3)c(C)o2)cc1	-4.1%	20.0%	-2.4%[59 µM]	-1.7%	-13.8%
Cc1ccc(-c2cc3ncc(C(=O)c4cc([N+](=O)[O-])ccc4O)cn3n2)cc1	-5.3%	17.4%	-1.0%[59 µM]	?	-33.6%
CCCCNC(=O)c1ccccc1C(=O)NCCCC	?	?	6.3%[59 µM]	4.0%	14.1µM*
Cn1cc(CCNC(=O)CC2C(=O)NCCN2CC(c2ccccc2)c2ccccc2)cn1 (stereo not given)	-2.1%	56.7%	12.6µM*	-7.4%	-35.1%
COc1ccc(-n2nnnc2SC(C)C(=O)NCC(=O)Nc2ccc(F)c(F)c2F)cc1 (stereo not given)	8.2%	19.0%	39.8µM*	-5.4%	-2.7%
COc1cccc(NC(=S)N/N=C2/CCCCc3ccccc32)c1	11.3%	-29.3%	39.8µM*	39.8µM*	?
O=C(Nc1cccc([N+](=O)[O-])c1)NC1CCS(=O)(=O)C1 (stereo not given)	-1.7%	32.0%	58.6%	7.7%	5.7%
CCOc1ccccc1NC(=O)c1cc2cc(C)ccc2n1C	-5.1%	165.7%	63.1%[59 µM]	44.6%	86.1%
Cc1ccc(-n2cnc3c(=O)[nH]cnc32)cc1[N+](=O)[O-]	0.4%	19.6%	·	·	-2.8%
O=C(O)c1ccc(B(O)O)cc1	·	22.8%	·	·	-13.5%
Cc1cccc(Nc2nc(N3CCOCC3)nc(N3CCOCC3)n2)c1	-2.1%	27.2%	?	-35.1%	-22.6%
